Among the data in PubChem BioAssay (EPA / NIEHS) are outcome and AC50 values, retold here.

The AC50 is the concentration giving half of the maximal activity seen.

Results filed as inconclusive are left out. Activity calls are given as the source filed them. How the source made its calls: active means hit-call score of the fitted dose curve at least 0.9, where 1 is the maximum; inconclusive means response in the unintended direction; inactive means score below 0.9.

A short description of the assay: Tanguay_ZF_120hpf_TRUN_legacy: (Legacy) Oregon State University Tanguay Lab 120 Hour Post-fertilization zebrafish Assay for Truncated Body (AID 2283655). The method, then: Tanguay_ZF_120hpf_legacy is a whole embryo, multiplexed endpoint assay using zebrafish larvae exposed for 120 hours post fertilization on a 96-well plate.Tanguay_ZF_120hpf_TRUN_legacy is one of one assay component(s) measured or calculated from the Tanguay_ZF_120hpf_legacy assay. It is designed to make measurements of zebrafish development as detected with brightfield microscopy of developing zebrafish embryos.Data from the assay component Tanguay_ZF_120hpf_TRUN_legacy was analyzed into 1 assay endpoints. This assay endpoint, Tanguay_ZF_120hpf_TRUN_legacy, was analyzed in the positive analysis fitting direction relative to DMSO as the negative control and baseline of activity. Using a type of morphology reporter, gain-of-signal activity can be used to understand changes in developmentals as they relate to the whole embryo. To generalize the intended target to other relatable targets, this assay endpoint is annotated to the zebrafish development intended target family, where the subfamily is embryonic morphogenesis.
Zebrafish husbandry: Tropical 5D wild-type adult zebrafish were housed in at an approximate density of 1000 per 100 gallon tank at the Sinnhuber Aquatic Research Laboratory, Oregon State University, Corvallis, OR. Each tank was kept at standard laboratory conditions of 28C on a 14-h light/10-h dark photoperiod in fish water consisting of reverse osmosis water supplemented with a commercially available salt (Instant Ocean). Spawning funnels were placed into the tanks the night prior, and embryos were collected and staged. To increase bioavailability, the chorion was enzymatically removed using pronase (63.6mg/ml, >/= 3.5U/mg, Sigma-Aldrich: P5147) at 4 hours post fertilization (hpf) using a custom automated dechorionator.Chemical exposures: Six hpf dechorionated embryos were placed 1 embryo per well in a 96-well plate prefilled with 90 ul of EM using automated embryo placement systems (AEPS). Ten microliters of each row of dilution plate 2 was added to 2 exposure plates. The final DMSO concentration used was 0.64% (vol/vol). Thirty-two embryos were also exposed to 5uM trimethyltin chloride (positive control). Plates were sealed to prevent evaporation and foil covered to reduce light exposure and kept in a 28C incubator. Embryos were statically exposed until 120 hpf. At 24 hpf, embryos were assessed for photomotor response using a custom photomotor response analysis tool (PRAT) and for developmental toxicity endpoints (MO24: mortality at 24 hpf, DP: developmental progression, SM: spontaneous movement, and NC: notochord distortion). At 120 hpf, locomotor activity was measured using Viewpoint Zebralab and assessed for 18 endpoints. Zebrafish acquisition and analysis program (ZAAP), a custom program designed to inventory, acquire, and manage zebrafish data, was used to collect developmental endpoints as either present or absent (i.e., binary responses were recorded). If mortality occurred for an embryo (at either 24 or 120 hpf), the non-mortality endpoints were not measured.
In the case of `OCC(CO)(CO)CO`, the outcome was inactive.

With `CCCCCCCCCCCCCCO`, the result was inactive.

On to `Cn1c(=O)c2[nH]cnc2n(C)c1=O`, for which the outcome was inactive.

Turning to `Cc1ccc(S(=O)(=O)NC(=O)NN2CCCCCC2)cc1`, the call was inactive.

As for `CCCC(CCC)C(=O)O`, the result was inactive.

Regarding `c1ccc(C(O[C@@H]2CCCN(CCc3ccc4c(c3)OCO4)C2)c2ccccc2)cc1`, the AC50 was 38.2 µM (active).

In the case of `Cc1ncc([C@@H](CCCCCCc2ccc3c(n2)NCCC3)CC(=O)O)cn1`, the result was inactive.

On to `CCCCCCCCCCCCCCCCOS(=O)(=O)O`, for which the compound was called inactive.

In the case of `CCn1nc(C)c2c1C(=O)NCC(c1ccc(O)cc1)=N2`, the call was inactive.

Take `CC(C)CCCCCCOC(=O)C1CCCCC1C(=O)OCCCCCCC(C)C` (stereo not given): the outcome was inactive.

For the compound `CC(C)c1nnc2ccc(-c3ocnc3-c3cc(F)ccc3F)cn12`, the call was inactive.

For the compound `CCCCN1C(=O)[C@@H]([C@H](O)C2CCCCC2)NC(=O)C12CCN(Cc1ccc(Oc3ccc(C(=O)O)cc3)cc1)CC2`, the compound was classed as inactive.

`CCCCOC(=O)c1ccccc1`: the outcome was inactive.

In the case of `COS(C)(=O)=O`, the compound was called inactive.

With `CCCCC(CC)C(=O)OCCOCCOCCOC(=O)C(CC)CCCC` (stereo not given), the result was inactive.

As for `O=C(O)c1cccc(C(=O)O)c1`, the call was inactive.

Turning to `O=C(NO)C1(NS(=O)(=O)c2ccc(Oc3ccc(F)cc3)cc2)CCOCC1`, the result was inactive.

On to `CCOC(N)=O`, for which the call was inactive.

As for `O=C(O)[C@H](O)[C@@H](O)C(=O)O`, the compound was classed as inactive.

Consider `OC(CCl)CCl`, for which the outcome was inactive.

As to `C[C@@H](Oc1ccc(CNC(=O)c2cccnc2Oc2ccc3c(c2)OCO3)c(F)c1)C(=O)O`, the outcome was inactive.

With `O=C(O)c1ccc2c(c1)nc(C(=O)NC1CCN(C3CC3)CC1)n2Cc1cc(-c2ccc(Cl)s2)on1`, the outcome was inactive.

Consider `OCCNCCO`, for which the compound was classed as inactive.

As to `CCCOc1ccc(S(=O)(=O)N2CCN(CC)CC2)cc1-c1nc2c(CC)n(Cc3ccccn3)nc2c(=O)[nH]1`, the compound was called inactive.

For the compound `c1ccc2ncccc2c1`, the compound was called inactive.

Regarding `Cc1nccn1-c1ccc(Sc2cccc(C3(C(N)=O)CCOCC3)c2)cc1`, the compound was called inactive.

For the compound `CC(=O)c1ccccc1`, the compound was called inactive.

For `C[C@]12C=CC(=O)C=C1CC[C@H]1[C@@H]3C[C@@H](O)[C@](O)(C(=O)CO)[C@@]3(C)C[C@H](O)[C@@]12F`, the result was inactive.

As to `CCCCCCCC1CCC(=O)O1` (stereo not given), the compound was called inactive.

With `c1ccc2cc3ccccc3cc2c1`, the result was inactive.

As for `O=C1CN(N=Cc2ccc([N+](=O)[O-])o2)C(=O)N1`, the call was inactive.

For `OC[C@H]1O[C@@](CO)(O[C@H]2O[C@H](CO)[C@@H](O)[C@H](O)[C@H]2O)[C@@H](O)[C@@H]1O`, the result was inactive.

As for `OCCOCCOCCO`, the compound was classed as inactive.

In the case of `NC(=O)N(O)[C@@H]1COc2cc(OCc3ccccc3)ccc21`, the compound was classed as inactive.

`CC1(C)C(=O)N(Cl)C(=O)N1Cl`: the compound was classed as inactive.

Regarding `CCc1ccc(O)c(C(C)(C)C)c1`, the call was inactive.

For the compound `CCCCCCOC(=O)CC(CC(=O)OCCCCCC)(OC(=O)CCC)C(=O)OCCCCCC`, the outcome was inactive.

On to `OCc1ccccc1`, for which the compound was classed as inactive.

Take `CNC(C)=O`: the compound was classed as inactive.

As to `CCOc1ccc2[nH]cc(C(=O)NCc3ccccc3)c(=O)c2n1`, the compound was classed as inactive.
